The sample as a whole holds a higher share of hits than the screen did.
TTR transcr act: TTR transcription activation, primary screen. SH-SY5Y TTR promoter Gaussia luciferase, luminescence; 100% = recombinant luciferase protein wells. activation, % at 16.7 µM. actives 1.3% (n = 92,000). AID 1117267;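 active means activation above the mean of all tested compounds plus 3 SD, cut at about 9.5% in these data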;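 further: cells exposed to compounds for one day before reading; 0% = median of all test compound wells on the plate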
Active calls of the source: *.

SMILES	TTR transcr act
CCOc1ccc(NS(=O)(=O)c2ccc3[nH]c(=O)oc3c2)cc1	2
CCOc1cc(CO)c(Br)cc1OCC(=O)O	1
C[C@@H]1CCC(=O)N(C[C@@H](C)CSc2ccccc2)CC1	-2
COc1ccc(C2C(C(=O)NCc3ccccn3)CCC(=O)N2c2cc(OC)c(OC)c(OC)c2)cc1 (configuration not stated)	3
Cc1nn2c(N3CCN(C(=O)c4ccco4)CC3)cc(C(C)(C)C)nc2c1-c1ccccc1	10.1*
CC1=C[C@]2(CN(CC3CC3)C3=N[C@H](c4ccccc4)CC(=O)N32)n2c(=O)n(-c3ccccc3)c(=O)n2C1	1
NC(=O)CCC(NC(=S)Nc1ccccc1)C(=O)O (configuration not stated)	0
Cc1ccc(S(=O)(=O)C[C@@H]2OC[C@H](C)N2S(=O)(=O)c2ccc(C)cc2)cc1	-2
CC(=O)c1ccc(NC(=O)Cn2nc(C)cc2C)cc1	10.2*
C[C@@H]1CN([C@H](C)CO)C(=O)CCCn2cc(nn2)CO[C@H]1CN(C)C(=O)c1cc(-c2ccccc2)on1	-1
CCOC(=O)c1c(C=O)c(C)n(Cc2ccccc2)c1C	11.1*
CC(/C=C/c1ccccc1)=N/NC(=O)C(O)c1ccccc1 (configuration not stated)	3
CC(C)Cn1c(N)c(C(=O)CSc2ncn[nH]2)c(=O)n(C)c1=O	-2
O=C(O)COc1ccc(/C=C/C(=O)c2ccc(C3CCCCC3)cc2)cc1	1
CCOCCCNCC(=O)Nc1ccccc1N1CCOCC1	20.7*
CC(C)C(=O)NC(=S)Nc1ccccc1C(=O)NC1CCCCC1	3
C[C@H]1[C@H](c2ccccc2)Oc2cccc(NCCc3ccccc3)c2S(=O)(=O)N1Cc1cccc(F)c1	0
Cc1cccc(OCC(=O)Nc2ccncc2)c1	-2
Cc1cccc(OCC(=O)NNC(=O)CCc2ccccc2)c1	0
O=C(Nc1ccc(N2CCCC2)cc1)c1cccc(Cl)c1Cl	-3
NC(=O)c1oc2ccccc2c1NC(=O)c1nc2ccccc2s1	-1
COc1ccc(N(C(C)C(=O)N/N=C/c2cccnc2)S(C)(=O)=O)cc1 (configuration not stated)	-1
CSCC(C)N1CCC(Oc2cccc(C(=O)NCc3ccccn3)c2)CC1 (configuration not stated)	2
COC(=O)CCN1CCN(S(=O)(=O)c2cccc(Br)c2)CC1	2
CC(C)(C)[C@@H]1/C(=C/C2CC2)N2C(=O)C[C@@H](c3ccccc3)N=C2N1Cc1ccc2c(c1)OCO2	-2
SMILES	TTR transcr act
CCS(=O)(=O)N1Cc2cc(C(=O)NCCOC)nc(-c3cccc(-c4ccncc4)c3)c2[C@H]1CCO	0
COc1cc(NC(=O)c2ccc3c(c2)OCO3)ccc1NC(=O)C(C)C	21.2*
CCCN=C(C)C1=C(O)c2ccccc2C1=O	2
Cc1ccc2c(Cl)cc(Cl)c(OCC(=O)NC(=O)NCc3ccco3)c2n1	-2
CCN(CCCNC(=O)CCCOc1cc(=O)n(C)c2ccccc12)Cc1ccccc1	0
COC(=O)c1[nH]c2cc(OC)ccc2c1NC(=O)CCN1CCN(c2cccc(C)c2C)CC1	22*
COc1ccc(C2/C=C\CN(S(=O)(=O)c3ccc(C)cc3)CC(=O)N2Cc2ccc(F)cc2)cc1 (configuration not stated)	16*
O=C1CC(c2ccc3c(c2)OCO3)N=C2N(Cc3ccc4c(c3)OCO4)C/C(=C/c3ccccc3)N12 (configuration not stated)	0
O=C(CNC(=S)N(Cc1ccccc1)Cc1cccnc1)NC1CC1	5
Nc1[nH]c(C(=O)c2ccccc2)c(-c2ccc(C(F)(F)F)cc2)c1C(=O)NCc1ccc(Cl)cc1Cl	0
CCc1nnc(NC(=O)c2c(C)nn(-c3ccccc3)c2Cl)s1	22*
C[C@H]1CN([C@@H](C)CO)C(=O)CCCn2cc(nn2)CO[C@@H]1CN(C)C(=O)Nc1ccc2c(c1)OCCO2	-1
C=CCOc1c(Cl)cc(CNc2nccs2)cc1OC	2
COc1ccccc1C1c2c(ncn(-c3ccccc3)c2=N)Oc2ccc3ccccc3c21 (configuration not stated)	-1
Cn1nccc1C(=O)Nc1nnc(C2CC2)s1	-1
CCC(C)[C@H](NC(=O)Nc1ccccc1F)C(=O)O (some centres not stated)	9
